PLCb3 inh: human PLC-beta3 inhibitors, primary screen, biochemical, fluorescence | 1-phosphatidylinositol 4,5-bisphosphate phosphodiesterase beta-3 (Homo sapiens), Q01970 | Purified PLC-beta3, fluorogenic substrate | inhibition, % at 12.2 µM | 370,000 compounds, 0.18% hits;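 also: 0% = median of compound wells on plate and 100% = full blocker control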
Target sequence (Q01970 whole entry, looked up): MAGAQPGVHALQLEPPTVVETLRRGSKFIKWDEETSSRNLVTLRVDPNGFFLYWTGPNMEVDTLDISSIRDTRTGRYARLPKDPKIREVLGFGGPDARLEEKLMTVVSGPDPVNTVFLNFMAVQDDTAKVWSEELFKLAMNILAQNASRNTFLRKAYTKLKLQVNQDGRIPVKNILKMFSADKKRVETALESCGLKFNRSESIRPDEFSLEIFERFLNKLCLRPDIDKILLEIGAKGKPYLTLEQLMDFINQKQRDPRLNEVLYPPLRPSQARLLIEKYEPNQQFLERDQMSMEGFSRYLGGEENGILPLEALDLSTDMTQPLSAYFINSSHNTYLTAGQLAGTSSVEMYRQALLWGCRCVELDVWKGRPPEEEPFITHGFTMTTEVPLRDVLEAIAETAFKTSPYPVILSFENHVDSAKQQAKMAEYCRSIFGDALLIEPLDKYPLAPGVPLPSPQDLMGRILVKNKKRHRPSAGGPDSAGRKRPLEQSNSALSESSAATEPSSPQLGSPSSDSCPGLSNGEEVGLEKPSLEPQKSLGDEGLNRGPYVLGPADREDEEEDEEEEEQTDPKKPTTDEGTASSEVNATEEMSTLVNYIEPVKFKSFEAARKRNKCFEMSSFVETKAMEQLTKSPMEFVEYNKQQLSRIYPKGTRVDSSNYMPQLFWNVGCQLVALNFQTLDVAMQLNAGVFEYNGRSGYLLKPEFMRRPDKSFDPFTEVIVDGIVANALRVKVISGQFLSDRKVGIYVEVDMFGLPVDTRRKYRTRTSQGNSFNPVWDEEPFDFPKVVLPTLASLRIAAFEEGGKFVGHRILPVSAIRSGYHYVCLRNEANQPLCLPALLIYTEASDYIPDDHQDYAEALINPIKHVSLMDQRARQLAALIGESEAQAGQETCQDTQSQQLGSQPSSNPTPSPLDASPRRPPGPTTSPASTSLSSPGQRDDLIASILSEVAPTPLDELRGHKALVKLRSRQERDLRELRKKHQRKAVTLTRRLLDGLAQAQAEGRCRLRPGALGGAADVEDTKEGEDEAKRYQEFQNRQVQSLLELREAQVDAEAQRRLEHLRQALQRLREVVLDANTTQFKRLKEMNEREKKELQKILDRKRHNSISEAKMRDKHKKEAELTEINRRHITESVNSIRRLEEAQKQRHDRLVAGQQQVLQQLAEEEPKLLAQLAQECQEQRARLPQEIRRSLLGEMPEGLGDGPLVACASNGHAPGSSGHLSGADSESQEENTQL
ADAM10 inh: human ADAM10 inhibitors, primary screen, biochemical, QFRET, HTS. recombinant ADAM10, EDANS/DABCYL FRET peptide cleavage, 3 h. inhibition, % at 7 µM. 370,000 compounds, 0.62% hits;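 active = inhibition above a per-campaign cutoff equal to the mean of compounds falling between control-based bounds plus 3 SD, cut at about 20% in these data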;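 also: 0% = DMSO wells while the 100% control is not disclosed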
PLCg1 inh: PLC-gamma1 enzyme inhibitors, primary screen, biochemical, fluorescence, purified enzyme | inhibition, % at 12.2 µM | 370,000 compounds, 0.84% hits | fluorogenic substrate; in the data active = inhibition above about 9.5%
proKLK7 act: proKLK7 zymogen activators, primary screen, biochemical, fluorescence intensity | Kallikrein-7 (Homo sapiens), P49862 | purified proKLK7, EDANS-DABCYL substrate fluorescence; 100% is mature enzyme control, 0% vehicle | activation, % at 7 µM | 370,000 compounds, 0.9% hits;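 active = activation above the mean of all tested compounds plus 3 SD, computed per campaign excluding outliers beyond control limits, cut at about 13% in these data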
ADAM17 inh: ADAM17 inhibitors, primary screen, biochemical, QFRET; AID 720648, 2013; inhibition, % at 6.95 µM; recombinant ADAM17, EDANS/DABCYL FRET peptide cleavage; 370,000 compounds, 0.83% hits; Disintegrin and metalloproteinase domain-containing protein 17 (Homo sapiens), P78536;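 active = inhibition above the mean of compounds lying between control limits plus 3 SD, set per campaign, cut at about 8.5% in these data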;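 also: 0% = DMSO-only wells as the low control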
PLCg1 ctr: PLC-gamma1 enzyme inhibitors, counter-screen for PLC-beta3 inhibitor project, biochemical, fluorescence | shares compounds with PLCg1 inh | purified PLC-gamma1, fluorogenic substrate | inhibition, % at 12.3 µM | 3,300 compounds, 3.1% hits; in the data active = inhibition above about 9.5%
PLCb3 confirm: PLC-beta3 inhibitor confirmation, biochemical, fluorescence, purified enzyme | shares compounds with PLCg1 inh | fluorogenic substrate fluorescence | inhibition, % at 12.3 µM | 3,300 compounds, 1% hits | AID 743261, 2014
* = called active by the depositor; i = inactive; · = no result shown. Only some compounds are listed: those with a hit (about 2.9% of all), similar ones and a draw of the others. Rule as the data show it, unless noted: active = inhibition above about 11%; inactive = the rest.

SMILES | PLCb3 inh | ADAM10 inh | PLCg1 inh | proKLK7 act | ADAM17 inh | PLCg1 ctr | PLCb3 confirm
COc1ccc(S(=O)(=O)NC(C)C(=O)Nc2ccccc2F)cc1 (stereo not drawn) | -1 | -2 | -1 | 1 | 0 | · | ·
COc1cccc(NC(=O)N(Cc2ccco2)C(C)c2cccs2)c1 (stereo not drawn) | 5 | -1 | 5 | 1 | 6 | · | ·
O=C(NCCNC(=O)c1cc(OCC(F)(F)F)ccc1OCC(F)(F)F)Nc1ccc(OC(F)(F)F)cc1 | -2 | 6 | 12* | 0 | 5 | -7 | -3
CCCN1CCCCC(NC(=O)OC(C)(C)C)C1=O (stereo not drawn) | 1 | -1 | 1 | 1 | -3 | · | ·
O=C(CN1C(=O)/C(=C/c2ccco2)SC1=S)Nc1ccc(C(=O)O)c(O)c1 | -13 | 0 | 58* | 0 | -2 | 40* | -13
N#Cc1ccccc1S(=O)(=O)N1CCN(C(=O)[C@H](Cc2ccccc2)NC(=O)c2ccco2)CC1 | -5 | -1 | 0 | 1 | -1 | · | ·
Clc1ccc(C[n+]2cc(-c3ccccc3)n3c2CCCCC3)c(Cl)c1 | -2 | 1 | 0 | 1 | 2 | · | ·
CCn1c(SCC(=O)c2ccccc2)nc2c(c1=O)SC(C)C2 (stereo not drawn) | 2 | 7 | 11* | 0 | 4 | -4 | 0
COc1ccc(NS(=O)(=O)c2cn(C)nc2C)cc1 | 2 | 9 | 12* | 0 | -3 | -3 | 0
CC(=O)c1cccc(S(=O)(=O)N2CCC(c3nc4ccccc4[nH]3)CC2)c1 | -3 | 2 | 2 | 0 | 2 | · | ·
COCCCN1CCC2(CCC(c3ccccc3)CC2)C1=O (stereo not drawn) | 4 | 9 | 1 | 0 | 5 | · | ·
CCOc1ccc(S(=O)(=O)N2CCC(C(=O)NCc3cccnc3)CC2)cc1 | -3 | -15 | 12* | 0 | -4 | -2 | 1
Cc1cc(SCC(=O)N2CCCC2=O)nc2ccccc12 | -1 | -2 | 12* | 0 | 0 | -3 | -4
Cc1nn2c(-c3ccccc3)ccnc2c1-c1ccccc1 | -7 | 4 | -9 | 0 | -3 | · | ·
Cc1ccc(C2(C)NC(=O)N(CC(=O)Nc3cc(S(=O)(=O)N4CCOCC4)ccc3C)C2=O)cc1 (stereo not drawn) | 9 | 10 | 10* | 0 | 4 | -3 | 2
CCCCCCCCN1C(=O)[C@@H](CC(=O)NCCCOC)C[C@@]2(C(=O)OC)C1=C[C@H](C1CCCC1)O[C@@H]2C | 5 | -50 | 1 | 0 | 3 | · | ·
COCCCNC(=O)CCc1nc(-c2ccccc2Cl)no1 | 8 | 4 | 11* | -1 | 3 | -4 | 0
COC(=O)c1cc(=O)n(Cc2ccco2)c(=Nc2ccccc2)s1 | -1 | 9 | -2 | 0 | 4 | · | ·
Cc1occc1-c1nnc(SCC(=O)Nc2ccccc2)n1C | 15* | -10 | 5 | 0 | 3 | -5 | -1
COc1ccc(OCC(=O)N/N=C/c2cccn2-c2cccc(C(=O)O)c2)cc1 | -11 | -4 | 1 | 0 | -1 | · | ·
O=C(COc1ccc(S(=O)(=O)N2CCOCC2)cc1)NC1CC1 | 2 | 10 | 10* | 0 | 4 | 1 | 3
Cc1cccc(CS(=O)(=O)Cc2ccc(C(=O)O)o2)c1 | 3 | -6 | 11* | 1 | -1 | -6 | 0
CC(OC(=O)C1=COCCO1)C(=O)Nc1ccc(Oc2ccccc2)cc1 (stereo not drawn) | -3 | -3 | -3 | 0 | -4 | · | ·
COc1ccc(CCNC(=O)c2c[nH]c3ccccc3c2=O)cc1OC | 0 | -10 | 2 | 0 | -1 | · | ·
Cn1c(=O)[nH]c(=O)c2c1nc(Sc1ccccc1)n2CCc1ccccc1 | 4 | -2 | 0 | 0 | 0 | · | ·
SMILES | PLCb3 inh | ADAM10 inh | PLCg1 inh | proKLK7 act | ADAM17 inh | PLCg1 ctr | PLCb3 confirm
CN1C(=O)c2cccc3c(S(=O)(=O)Nc4ccccc4F)ccc1c23 | -78 | -8 | -49 | 3 | 0 | · | ·
O=C(Nc1ncc2c(n1)-c1ccccc1CC2)C1CC1 | 1 | 2 | 1 | 0 | -1 | · | ·
CCOC(=O)COc1nc2ccc(Br)cc2c(-c2ccccc2)c1C(C)=O | -3 | 0 | 9.8* | 0 | 3 | -5 | -4
Cc1nc(C)c(-c2nnc(-c3ccccc3Cl)o2)cc1C(=O)NN | -13 | 5 | -5 | 0 | -1 | · | ·
O=S(=O)(c1ccccc1)c1cnn(-c2ccccc2)c1-c1ccc(F)cc1 | 15* | 14 | -2 | 0 | -1 | -6 | 13*
CCn1cc(C(=O)N2CCc3ccccc32)c(=O)c2cc(S(=O)(=O)N(C)C3CCCCC3)ccc21 | 5 | 12 | 10* | 0 | 7 | -3 | -4
COC(=O)c1cc2c(c3c4cc(OC)ccc4n(S(=O)(=O)c4ccc(OC)cc4)c13)C(=O)N(Cc1ccccc1OC)C2 | -34 | -10 | -23 | -2 | -3 | · | ·
Cc1cccc(N/C=C/C(=O)c2ccc(Cl)cc2)c1 | -35 | 0 | -15 | -1 | -7 | · | ·
CCOC(=O)Cn1nnc(-c2ccccc2)n1 | 14* | -1 | 3 | 1 | 3 | -2 | 2
CCCC(=O)Nc1c(-c2ccccc2Cl)c(=O)c2ccccc2n1C | -1 | -9 | 13* | 0 | 4 | -2 | 0
CC(C)(C)OC(=O)N[C@H](C(=O)OC(C)(C)C)c1ccc2c(c1)OCO2 | 4 | 12 | 10* | 0 | 5 | 3 | -3
Cc1nc(SCc2nc3ccc(Br)cc3[nH]2)c2oc3ccccc3c2n1 | -9 | -3 | -7 | -9 | 0 | · | ·
Cc1ccccc1C(=O)NC(C)c1ccc2c(c1)CCCC2 (stereo not drawn) | 13* | 7 | 10* | 0 | 2 | 2 | 7
Cc1cc(NC(=O)C(C)SCC(=O)O)no1 (stereo not drawn) | 1 | -1 | -2 | 0 | -5 | · | ·
CCCN1CCN(CCCNC(=O)c2cc3c(=O)[nH]c4ccccc4c3s2)CC1 | -101 | i | -96 | 5 | -176 | · | ·
Cc1ccc(/C=C/C(=O)O)cc1S(=O)(=O)NC1CCS(=O)(=O)C1 (stereo not drawn) | 8 | 0 | 11* | 0 | 5 | 0 | 1

Screening results deposited in PubChem BioAssay by The Scripps Research Institute Molecular Screening Center.
